# Assay results reported in PubChem BioAssay.
# Unmarked numbers belong to inactive results. Calls of active or inactive are those of the source.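 The calls were made as follows, unless noted: active = mean inhibition above 46.68%, the untreated control wells mean plus 3 SD; inactive = the rest.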
# How the values were obtained:
# [1] = biological target: Nuclear receptor coactivator 1 (Homo sapiens) (UniProt Q15788); test: SRC1 coactivator transcriptional activity inhibitors, confirmation, cell-based, luminescence, quadruplicate (AID 588820); conditions: HEK293 GAL4-SRC1 luciferase reporter, at 3.6 µM, active compounds read high;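 also: 0% = DMSO wells and 100% = gossypol 36 µM treated wells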
# Nuclear receptor coactivator 1 (Homo sapiens), sequence (Q15788 whole entry, looked up, the tested form may be a part): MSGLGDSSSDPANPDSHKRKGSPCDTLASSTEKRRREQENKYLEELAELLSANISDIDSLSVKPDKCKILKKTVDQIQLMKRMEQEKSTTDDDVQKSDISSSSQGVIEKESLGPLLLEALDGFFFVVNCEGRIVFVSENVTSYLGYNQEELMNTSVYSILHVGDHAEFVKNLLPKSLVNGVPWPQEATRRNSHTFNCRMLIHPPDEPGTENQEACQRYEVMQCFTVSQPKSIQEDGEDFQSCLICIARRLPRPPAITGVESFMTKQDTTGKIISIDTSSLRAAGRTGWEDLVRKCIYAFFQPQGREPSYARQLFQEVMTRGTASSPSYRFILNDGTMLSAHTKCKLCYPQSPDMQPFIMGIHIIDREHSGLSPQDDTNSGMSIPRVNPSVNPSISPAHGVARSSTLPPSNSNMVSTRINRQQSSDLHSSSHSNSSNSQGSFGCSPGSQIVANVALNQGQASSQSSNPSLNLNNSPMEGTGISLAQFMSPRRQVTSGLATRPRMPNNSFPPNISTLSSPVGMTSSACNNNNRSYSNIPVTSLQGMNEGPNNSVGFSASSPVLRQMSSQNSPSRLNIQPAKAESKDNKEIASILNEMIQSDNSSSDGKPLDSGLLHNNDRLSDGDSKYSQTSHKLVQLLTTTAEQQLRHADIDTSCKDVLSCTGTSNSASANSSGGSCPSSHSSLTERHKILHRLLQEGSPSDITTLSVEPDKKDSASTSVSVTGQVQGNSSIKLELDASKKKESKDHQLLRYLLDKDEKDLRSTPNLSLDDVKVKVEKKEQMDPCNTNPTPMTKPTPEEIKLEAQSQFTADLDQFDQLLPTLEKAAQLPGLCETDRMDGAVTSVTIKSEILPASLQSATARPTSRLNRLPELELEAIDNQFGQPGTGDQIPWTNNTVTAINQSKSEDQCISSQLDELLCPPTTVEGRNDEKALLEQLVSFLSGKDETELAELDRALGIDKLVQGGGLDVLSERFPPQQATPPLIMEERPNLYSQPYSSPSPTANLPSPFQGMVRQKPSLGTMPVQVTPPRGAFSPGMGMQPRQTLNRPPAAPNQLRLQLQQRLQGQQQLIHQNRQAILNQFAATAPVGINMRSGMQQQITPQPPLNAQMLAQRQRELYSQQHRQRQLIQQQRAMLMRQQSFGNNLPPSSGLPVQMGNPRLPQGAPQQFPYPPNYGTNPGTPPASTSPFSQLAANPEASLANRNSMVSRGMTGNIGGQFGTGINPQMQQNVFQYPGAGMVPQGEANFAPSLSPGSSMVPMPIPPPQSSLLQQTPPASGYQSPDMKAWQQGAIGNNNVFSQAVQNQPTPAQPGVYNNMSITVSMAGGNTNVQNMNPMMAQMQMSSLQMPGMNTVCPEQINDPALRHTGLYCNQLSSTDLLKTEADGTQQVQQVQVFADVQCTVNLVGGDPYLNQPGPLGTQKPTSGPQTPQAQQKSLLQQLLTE
# [2] = VP16 transactivation inhibitors, counter-screen for SRC1 inhibitor project, cell-based, luminescence, high throughput (AID 588824; in the data active = inhibition above about 25%); conditions: cell-based VP16 transactivation luciferase luminescence; at 3.6 µM; active compounds read high
SMILES,inhibition [1] [%],inhibition [2]
Cc1ccc(C)c(NC(=O)CCc2ccc(C)o2)c1,5.55,-2.65%
Cc1cccc(-n2ncc3c2CCCC3NC(=O)CCN2CCCCO2)c1C (stereo unspecified),-0.83,-2.39%
O=C(c1ccccc1)C1CCN(C(=O)c2ccc(Cl)cc2)CC1,7.58,5.47%
O=C(Nc1ccncc1)c1ccccc1[N+](=O)[O-],33.6,19%
O=c1[nH]nnc2c1ncn2C1OC(CO)C(O)C1O (stereo unspecified),0.97,17.6%
Cc1ccc(OCC(=O)NNC(=O)c2ccc3c(=O)n4c(nc3c2)CCC4)cc1,-7.39,-3.2%
O=C(O)c1cc(=O)[nH]c2ccc(S(=O)(=O)Nc3ccc(F)cc3)cc12,-12.9,7.7%
Cc1ccc(-c2nc(-c3ccccc3)no2)c(Cl)c1,-51.6,-16.6%
Cc1cccc(NC(=O)c2cc(S(=O)(=O)N(C)c3ccc(F)cc3)ccc2Cl)n1,-17.6,-4.3%
Cc1ccc(CNc2ncnc3ccc(-c4ccc(CO)o4)cc23)o1,11.8,14.7%
Cc1ccc(S(=O)(=O)CC(CN2CCCCC2)N2CCCCC2)cc1 (stereo unspecified),4.8,-1.35%
COc1ccc(NC(=O)/C(C#N)=C\c2cc(C)n(-c3ccc4c(c3)OCO4)c2C)cc1,-34.8,30.7% (active)
CC(=O)c1c(C)n(-c2ccc(C)cc2)c2ccc(O)cc12,35,19.8%
